Assay results reported in PubChem BioAssay AID2061305 (National Center for Advancing Translational Sciences (NCATS), 2025).
Results filed as inconclusive are left out. Activity calls are given as the source filed them. The call rests on the fitted dose curve; in most records, active means well fitted inhibition curve with a large enough effect; inconclusive means small, poorly fitted or top-dose-only effect; inactive means flat fitted curve, though single readings scatter. Where a SMILES comes first, the peptide text is derived from it. [ ]: non-standard residue; d: D form. The star is where a group is joined. Dolaproine = CO[C@@H]([C@@H]1CCCN1)[C@@H](C)C(=O)O; Dil = CC[C@H](C)[C@H](NC)[C@@H](CC(=O)O)OC; NMe2Val = CC(C)[C@@H](C(=O)*)N(C)C; X1 = C[C@@H](N*)[C@@H](O)c1ccccc1; NMeV = CN[C@H](C(=O)O)C(C)C

Assay: Identification of antibody-drug conjugate (ADC) payloads which are substrates of ATP-binding cassette drug efflux transporters: ABCB1-HeLa-KB-3-1 cell line
Conditions: KB-3-1 (HeLa derivative) viability, CellTiter-Glo, 48 h
Excerpt: Antibody-drug conjugates (ADCs) feature an antibody recognizing a specific protein joined to a potent toxic payload. Numerous antibody-drug conjugates have received FDA approval; however, clinical resistance arises. Resistance mechanisms include decreased expression or mutation of the antibody target, impaired payload release, or increased expression of ATP-binding cassette (ABC) efflux transporters associated with multidrug resistance. We therefore sought to characterize the interaction of ABC multidrug transporters with ADC payloads. We performed a high-throughput screen with 27 common ADC payloads using cells lines expressing ABC transporters P-glycoprotein (P-gp, encoded by ABCB1) or ABCG2 (encoded by ABCG2). Confirmatory assays were also performed using cells transfected to express P-gp, ABCG2, or MRP1 (encoded by ABCC1). Several commonly used ADC payloads were substrates of P-gp, including calicheamicin gamma1, monomethyl auristatin E, DM1, and DM4. All the pyrrolobenzodiazepines tested - SJG136, SGD-1882, SG2057, and SG3199 - were substrates of P-gp, ABCG2, and MRP1. […] These findings highlight the risk of transporter-mediated resistance with certain ADC payloads and underscore the importance of selecting payloads that evade ABC transporter recognition in future ADC development.
HEK-293 cells were transfected with empty vector (pcDNA) or vector containing the human ABCB1 (MDR-19), ABCG2 (R-5), or ABCC1 gene (MRP1) and were maintained in EMEM with 2 mg/mL G418 added to maintain transporter expression. The HeLa derivative KB-3-1 and the P-gp overexpressing KB-8-5-11 subline were maintained in DMEM; KB-8-5-11 additionally received 100 ng/mL colchicine. H460 parental cells were obtained from the Division of Cancer Treatment and Diagnosis Tumor Repository, National Cancer Institute at Frederick, MD and were cultured in RPMI. The ABCG2 expressing subline H460 MX20 was generated by selecting H460 cells in 20 nM mitoxantrone. Media in all cases was supplemented with 10% FBS and 1% penicillin-streptomycin. We explored 27 common ADC payloads, in two orthogonal, paired cell line sets-a drug selected and transfected set for each transporter--to identify substrates of the ABC transporters P-gp and ABCG2. Compounds were sourced from Levena Biopharma (San Diego, CA), Selleck Chem (Houston, TX), ChemieTek (Indianapolis, IN), or Microsource Discovery Systems (Gaylordsville, CT). Screening was performed as previously described. Briefly, cells were plated at a density of 500 cells/well in 1536 well plates with compounds added using a 1536-head pin tool (Kalypsys, San Diego CA). Cells were incubated with cytotoxic drugs and processed with CellTiter Glo reagent (Promega, Madison, WI) to determine viability after 48 hours. P-gp substrates were identified by comparing compound activity between paired sets of low-expressing (sensitive) and over-expressing (resistant) cell lines.

**Q.** Which Potency does the source give for `COc1cc2cc(C(=O)N3C[C@@H](CCl)c4c3cc(O)c3ccccc43)[nH]c2c(OC)c1OC` here?
**A.** Its Potency is 1.3 nM (active).

**Q.** Which Potency does the source give for `CC[C@H](C)[C@H](NC(=O)[C@H]1CCCCN1C)C(=O)N(C)[C@H](C[C@@H](OC(C)=O)c1nc(C(=O)N[C@@H](Cc2ccccc2)C[C@H](C)C(=O)O)cs1)C(C)C` here?
**A.** Its Potency is 0.3 nM (active).

**Q.** For `CC[C@H](C)[C@@H]([C@@H](CC(=O)N1CCC[C@H]1[C@H](OC)[C@@H](C)C(=O)N[C@H](C)[C@@H](O)c1ccccc1)OC)N(C)C(=O)[C@@H](NC(=O)[C@@H](NC)C(C)C)C(C)C` (H-[NMeV]V[Dil][Dolaproine]-X1), which Potency is on record?
**A.** The Potency was 0.3 nM (active).

**Q.** With `CC[C@H](C)[C@@H]([C@@H](CC(=O)N1CCC[C@H]1[C@H](OC)[C@@H](C)C(=O)N[C@@H](Cc1ccccc1)C(=O)O)OC)N(C)C(=O)[C@@H](NC(=O)[C@H](C(C)C)N(C)C)C(C)C` (NMe2Val-V[Dil][Dolaproine]F-OH) as the compound, how does the Potency read?
**A.** The Potency was 33.4 nM (active).

**Q.** With `CC[C@H](C)[C@@H]([C@@H](CC(=O)N1CCC[C@H]1[C@H](OC)[C@@H](C)C(=O)N[C@H](C)[C@@H](O)c1ccccc1)OC)N(C)C(=O)[C@@H](NC(=O)[C@H](C(C)C)N(C)C)C(C)C` as the compound, how does the Potency read?
**A.** Its Potency is 0.2 nM (active).

**Q.** For `COc1cc2cc(c1Cl)N(C)C(=O)C[C@H](OC(=O)[C@H](C)N(C)C(=O)CCC(C)(C)S)[C@]1(C)OC1[C@H](C)C1C[C@@](O)(NC(=O)O1)[C@H](OC)/C=C/C=C(\C)C2` (stereo not given in full), which Potency is on record?
**A.** Its Potency is 0.5 nM (active).

**Q.** For `CC[C@@]1(O)C(=O)OCc2c1cc1n(c2=O)Cc2cc3ccccc3nc2-1`, which Potency is on record?
**A.** The Potency was 334 nM (active).

**Q.** Which Potency does the source give for `CC[C@H](C)[C@H](NC(=O)[C@H]1CCCCN1C)C(=O)N(C)[C@H](C[C@@H](OC(C)=O)c1nc(C(=O)O)cs1)C(C)C` here?
**A.** The Potency was 472 nM (active).

**Q.** With `COc1cccc2c1C(=O)c1c(O)c3c(c(O)c1C2=O)C[C@@](O)(C(=O)CO)CC3OC1CC(N2CCOC(OC)C2)C(O)C(C)O1` (stereo not given in full) as the compound, how does the Potency read?
**A.** The Potency was 11.8 nM (active).

**Q.** Which Potency does the source give for `CC[C@H](C)[C@@H]1NC(=O)CNC(=O)[C@H]2Cc3c([nH]c4cc(O)ccc34)S(=O)C[C@H](NC(=O)CNC1=O)C(=O)N[C@@H](CC(N)=O)C(=O)N1C[C@H](O)C[C@H]1C(=O)N[C@@H]([C@@H](C)[C@@H](O)CO)C(=O)N2` (stereo not given in full) here?
**A.** Its Potency is 5290 nM (active).
